Measured values taken from PubChem BioAssay AID504332 (National Center for Advancing Translational Sciences (NCATS), 2011).
In all, about 350,000 compounds went through this assay and about 31,000 (8.9%) were called active. Roughly 15% stayed inconclusive and do not appear here. Calls follow the shape of the dose curve; as a rule, active = well fitted inhibition curve with a large enough effect; inconclusive = small, poorly fitted or top-dose-only effect; inactive = no such curve, though single readings can be large or run the other way. The sample as a whole holds a higher share of actives than the screen did.

The compounds below were run against Histone-lysine N-methyltransferase EHMT2 (Homo sapiens) (UniProt Q96KQ7) (assay: qHTS Assay for Inhibitors of Histone Lysine Methyltransferase G9a). Settings: G9a H3K9 monomethylation, AlphaScreen, 2 h; series mostly up to 59 µM; activity, negative = inhibition: at the top concentration.
Outline: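 Signal arises when biotinylated H3K9 peptide, once monomethylated, bridges streptavidin donor and antibody-captured acceptor beads. Enzyme at 20 nM was preincubated 15 min with test compounds; peptide 500 nM and SAM 20 uM then reacted for 2 h.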
% is scaled to controls: 0 for no effect and ±100 for the full control effect; potency is read from the fitted curve at half-maximal effect.
Also: nearly all actives have a fitted effect of over 75% in size.

Histone-lysine N-methyltransferase EHMT2 (Homo sapiens), sequence (Q96KQ7 913-1193 limits assumed): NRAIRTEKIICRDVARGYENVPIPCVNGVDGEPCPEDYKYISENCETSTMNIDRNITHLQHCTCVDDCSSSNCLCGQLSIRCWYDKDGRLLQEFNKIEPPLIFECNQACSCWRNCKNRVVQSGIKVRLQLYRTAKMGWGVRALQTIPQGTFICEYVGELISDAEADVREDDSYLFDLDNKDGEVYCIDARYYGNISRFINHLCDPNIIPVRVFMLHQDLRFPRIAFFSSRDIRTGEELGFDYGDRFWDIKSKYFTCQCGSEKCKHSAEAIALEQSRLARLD

SMILES | activity, negative = inhibition | Potency
O=C(Nc1ccc(Cl)c(Cl)c1)c1ccccc1NC(=O)C1CC=CCC1C(=O)O (configuration not stated) | -7.21% [at 102 µM] (inactive) | –
COc1ccccc1Cn1c(=S)[nH]c2cc(C(=O)N3CCN(C)CC3)ccc2c1=O | 19.2% (inactive) | –
O=c1c(-c2cccc(Cl)c2)c[nH]n1-c1ccccc1 | 3.35% [at 2.33 µM] (inactive) | –
c1nc(COc2nsnc2N2CCOCC2)cs1 | 15.5% [at 2.33 µM] (inactive) | –
COc1cc(C=O)c(Br)cc1OCC(=O)NCc1ccccc1 | -3.38% [at 102 µM] (inactive) | –
CN(CC(=O)Nc1ccc(F)cc1)C(=O)c1ccc(-c2ccc(Cl)cc2)o1 | – | 79.4 µM (active)
Cc1cccc(CC(=O)Nc2cccc(-c3cn4cccnc4n3)c2)c1 | 0.135% (inactive) | –
CSc1nc(=O)c2c(n1C)NC(=O)CC2c1ccccc1OC(C)C (configuration not stated) | 6.92% (inactive) | –
COc1cc(OC)c(NC(=O)c2c3c(nn2C)-c2ccccc2SC3)cc1Cl | -9.51% (inactive) | –
Cc1cccc(C)c1NC(=O)COC(=O)c1c(C)nn(-c2ccccc2)c1C | – | 11.2 µM (active)
Cc1ccc(C)c(OCCC(=O)Nc2cccc(S(=O)(=O)N3CCCC3)c2)c1 | 6.86% [at 0.501 µM] (inactive) | –
COc1cccc(C(=O)Nc2ccc(N3CCCC3)cc2)c1 | – | 4.47 µM (active)
O=[N+]([O-])c1ccccc1/C=N/n1c(COc2ccccc2)n[nH]c1=S | – | 1 µM (active)
COc1ccc(Cl)cc1NC(=O)CN(C)C(=O)CNC(=O)C12CC3CC(CC(C3)C1)C2 | 7.61% [at 12.7 µM] (inactive) | –
CN(Cc1cnccn1)C(=O)c1cc(COc2cccc(C(F)(F)F)c2)on1 | 9.71% [at 102 µM] (inactive) | –
CCc1ccccc1NC(=O)N1CCN(C(=O)c2nsc3ccccc23)CC1 | 12.5% (inactive) | –
O=C1/C(=C/c2cccs2)CCc2ccccc21 | 10.6% [at 102 µM] (inactive) | –
Cc1ccc(CCNC(=O)c2ccc(CNS(=O)(=O)c3ccc(C)cc3)cc2)cc1 | -2.1% (inactive) | –
CN(c1ccccc1)S(=O)(=O)c1cccc(NC(=O)Cc2ccc(Cl)cc2)c1 | -10.8% [at 12.7 µM] (inactive) | –
O=C(NC1CC(=O)N(c2ccc(F)cc2)C1)C1CCCCC1 (configuration not stated) | 1.91% (inactive) | –
CCOC(=O)c1c(NC(=O)CSc2nnc(CNc3ccc(C)cc3C)o2)sc(C)c1C | 3.71% (inactive) | –
COc1ccc(C(=O)CC(=O)C(=O)Nc2cc([N+](=O)[O-])ccc2OC)cc1 | 13.4% [at 102 µM] (inactive) | –
Cc1ccc([C@@H]2CC=C(C(=O)O)[C@H](c3cccc(Cl)c3)N2S(=O)(=O)c2ccc(C)cc2)cc1 | 3.76% [at 2.33 µM] (inactive) | –
O=C1COc2ccc(C(=O)CSc3ccc(Br)cc3)cc2N1 | 8.05% [at 12.7 µM] (inactive) | –

SMILES | activity, negative = inhibition | Potency
COc1ccc(-c2c(C)c3ccc(O)c(CN4CCCC4)c3oc2=O)cc1OC | 13.2% (inactive) | –
O=C(CN1C(=O)COc2ccc(Cl)cc21)N1CCOCC1 | 78.5% [at 102 µM] (inactive) | –
COc1ccc(OC)c2[nH]c(=O)c(CCNC(=O)C(=O)c3c[nH]c4ccccc34)cc12 | – | 50.1 µM (active)
O=S(=O)(Nc1cc(Cl)ccc1N1CCOCC1)c1ccccc1Cl | 13.1% [at 2.33 µM] (inactive) | –
COc1ccc(OC(C)C(=O)NCCc2nc3ccccc3[nH]2)cc1 (configuration not stated) | -6.9% [at 102 µM] (inactive) | –
Cc1cc(C)c(OCCN2CC(C)OC(C)C2)c(Br)c1 (configuration not stated) | – | 8.91 µM (active)
CCOC(=O)c1cc2c(n(-c3ccc(C)cc3)c1=O)CCCC2=O | – | 17.8 µM (active)
CC(O)CNCCOc1cccc(Oc2ccccc2)c1 (configuration not stated) | – | 31.6 µM (active)
O=C(NNC(=S)NC(=O)c1cn(-c2ccccc2)nc1-c1ccccc1)c1ccncc1 | – | 25.1 µM (active)
CCOC(=O)c1cnc2c(C)cc(Cl)cc2c1NCCc1ccc(OC)c(OC)c1 | 0.754% (inactive) | –
CCOC(=O)c1ccc2c(c1)N(Cc1cccc(OC)c1)C(=O)c1ccccc1S2(=O)=O | 8.77% (inactive) | –
CC(C)(C)OC(=O)N1CCC(c2c(C(=O)NCCc3ccsc3)cnn2-c2ccc(F)cc2F)CC1 | -1.68% (inactive) | –
Cc1cccc(OCc2nnc(SCn3nnc4ccccc4c3=O)o2)c1 | 2.43% (inactive) | –
O=C(Nc1sc2c(c1-c1nc3ccccc3[nH]1)CCCC2)C1CC1 | – | 50.1 µM (active)
CC(Sc1sc(=S)sc1SC(C)C(=O)O)C(=O)O (configuration not stated) | – | 50.1 µM (active)
CCCCC(CC(C)O)c1n[nH]c(=S)n1-c1ccccc1 (configuration not stated) | – | 5.01 µM (active)
O=C(NC1CCCCC1)C1c2ccccc2C(=O)N1Cc1ccco1 (configuration not stated) | -38.1% [at 102 µM] (inactive) | –
Cc1ccc(-n2c(C)cc(/C=N/Nc3ccc([N+](=O)[O-])cn3)c2C)c(C)c1 | -11.9% (inactive) | –
COC(=O)[C@H](Cc1ccccc1)NC(=O)[C@@H]1C[C@H]1[C@@H](NC(=O)OCc1ccccc1)c1ccccc1 | 4.81% [at 102 µM] (inactive) | –
CN(C)CCOc1ccc(Cl)cc1C(C)(C)C | – | 8.91 µM (active)
Cc1csc2nc(COC(=O)c3cccc(N(C)C)c3)cc(=O)n12 | 3.53% [at 2.33 µM] (inactive) | –
O=C(c1cc(-c2ccco2)nc2ccccc12)N(Cc1nnc(-c2ccc(Cl)cc2)o1)C1CC1 | – | 5.01 µM (active)
C#CC(C)(CC)NC(=O)Cn1nnc(-c2ccc(OCc3c(F)cccc3Cl)cc2)n1 (configuration not stated) | -5.54% (inactive) | –
Fc1cc(F)c2nc(Nc3nc4c(F)cccc4s3)sc2c1 | -39.4% (inactive) | –

SMILES | activity, negative = inhibition | Potency
O=C(CN1CCCSc2ccccc21)N1CCN(S(=O)(=O)c2ccccc2)CC1 | – | 56.2 µM (active)
Cc1ccccc1-n1nc(SCC(=O)O)sc1=S | – | 50.1 µM (active)
Cc1cccc(C)c1OCC(O)CN1CCCCC1 (configuration not stated) | -21.2% [at 102 µM] (inactive) | –
COc1ccc(CCNS(=O)(=O)c2cc(-c3cc(C)no3)ccc2C)cc1OC | 4.88% (inactive) | –
CCOC(=O)c1sc(NC(=O)C2CSC3(C)CCC(=O)N23)nc1C (configuration not stated) | 20.6% [at 12.7 µM] (inactive) | –
O=C(Cn1c(=S)nc2ccccn21)N1CCc2ccccc2C1 | – | 12.6 µM (active)
CCCCN(C(=O)CSCC(=O)Nc1ccc(OC)cc1)c1c(N)n(CCC)c(=O)[nH]c1=O | 19.8% [at 2.33 µM] (inactive) | –
O=C(CNC(=O)c1ccc(Br)o1)NCC1CCCO1 (configuration not stated) | 36.6% [at 102 µM] (inactive) | –
CCOc1ccc(C(CC(=O)O)NC(=O)Cc2ccccc2)cc1OC (configuration not stated) | -10.4% [at 102 µM] (inactive) | –
Cc1ccc(CNC(=O)CCc2c(C)nc3c(c(C)nn3-c3ccccc3)c2C)cc1 | 1.65% (inactive) | –
O=C(CCC(=O)N1CC2CCCN2c2ccccc21)NCc1ccccc1Cl (configuration not stated) | -28.5% (inactive) | –
Cc1ccc(CNC(=O)COc2ccc3c(c2)CCC3)cc1 | 26.7% (inactive) | –
Cc1nonc1C(=O)N/N=C/c1ccc(O)cc1 | 15.7% (inactive) | –
COc1ccc(C(CC(=O)N2CCN(c3ccccc3)CC2)c2c(O)cc(OC)cc2OC)cc1 (configuration not stated) | -0.615% [at 12.7 µM] (inactive) | –
CCN(CCCNC(=O)Cn1ncc2c([nH]c3ccccc32)c1=O)c1cccc(C)c1 | -28% (inactive) | –
Cc1c(NC(=S)NCc2ccc(F)cc2)cccc1[N+](=O)[O-] | – | 39.8 µM (active)
O=C(Nc1ccccc1F)c1ccc2c(c1)OCO2 | -7.42% [at 0.501 µM] (inactive) | –
O=C(CSCC(=O)Nc1cccc([N+](=O)[O-])c1)Nc1ccccc1 | -22.9% (inactive) | –
COc1ccc(OC)c(NC(=O)CSC2=Nc3ccccc3C3=NC(CC(=O)NCCc4ccccc4)C(=O)N23)c1 (configuration not stated) | -2.77% (inactive) | –
CC(C)(C)NC(=O)NCc1ccco1 | 9.25% [at 102 µM] (inactive) | –
CC12CCC(=O)N1C(C(=O)Nc1ccc(F)c(F)c1F)CS2 (configuration not stated) | 13.3% [at 12.7 µM] (inactive) | –
CC(OC(=O)Cc1ccc(F)cc1)C(=O)N1CCc2ccccc21 (configuration not stated) | 11.4% [at 102 µM] (inactive) | –
CCc1ccc(S(=O)(=O)Nc2ccc(C)c(NS(C)(=O)=O)c2)cc1 | -16.3% [at 102 µM] (inactive) | –
CN1C(=O)C[C@H](c2ccccc2)C1=O | -19.1% [at 12.7 µM] (inactive) | –
